WRN helicase inh-1 – blocks human WRN helicase | Q14191 | Potency, µM (highest dose often 114 µM), actives largely listed as inhibitors | WRN helicase unwinding, fluorescent forked duplex, kinetic | hit rate 0.46% among 360,000; further: nearly all actives have a fitted effect of over 55% in size
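WRN at 20 nM final was preincubated with compound for 15 min at room temperature; reaction started with 100 nM forked duplex oligonucleotide carrying fluorophore and quencher plus 2 mM ATP (final). Unwinding followed kinetically by red fluorescence (ex 525/em 598 nm).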
POLB inh – blocks human DNA polymerase beta activity | P06746 | Pol beta primer extension/strand displacement, fluorescence kinetic | Potency, µM (doses to about 114 µM), usual class: inhibitors | hit rate 1.3% among 340,000
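Kinetic readout of DNA synthesis with strand displacement by Pol beta. Compound and 10 nM enzyme sit 15 min at room temperature; 50 nM substrate starts the reaction, read immediately and at 10 min.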
Pol kappa inh – inhibitors of human DNA polymerase kappa; Q9UBT6; purified Pol kappa, fluorescent DNA synthesis assay, 10 min; Potency, µM (series often up to 107 µM), hits mostly inhibitors; hit rate 0.53% among 400,000
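50 nM final substrate added after 15 min RT preincubation of 10 nM Pol kappa with compound; fluorescence read at 0 and 10 min.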
Pol iota inh – blocks human DNA polymerase iota activity | Q9UNA4 | AID 588590 | Pol iota fluorescent replication assay, 10 min | hit rate 1% among 390,000 | Potency, µM (top dose mostly 115 µM), usual class: inhibitors
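Fluorescent replication assay read twice, at 0 min and 10 min after adding 50 nM (final) substrate. Enzyme (10 nM) and compounds were first incubated 15 min at room temperature; enzyme-free buffer wells were negative controls.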
L3MBTL1 block – L3MBTL1 (human) inhibition; AID 485360; AlphaScreen L3MBTL1–H3K9me1 peptide binding; Q9Y468; Potency, µM (highest dose often 57.1 µM), hits mostly inhibitors; hit rate 0.66% among 230,000; further: nearly all actives have a fitted effect of over 60% in size
Target sequence (Q9Y468 whole entry, looked up): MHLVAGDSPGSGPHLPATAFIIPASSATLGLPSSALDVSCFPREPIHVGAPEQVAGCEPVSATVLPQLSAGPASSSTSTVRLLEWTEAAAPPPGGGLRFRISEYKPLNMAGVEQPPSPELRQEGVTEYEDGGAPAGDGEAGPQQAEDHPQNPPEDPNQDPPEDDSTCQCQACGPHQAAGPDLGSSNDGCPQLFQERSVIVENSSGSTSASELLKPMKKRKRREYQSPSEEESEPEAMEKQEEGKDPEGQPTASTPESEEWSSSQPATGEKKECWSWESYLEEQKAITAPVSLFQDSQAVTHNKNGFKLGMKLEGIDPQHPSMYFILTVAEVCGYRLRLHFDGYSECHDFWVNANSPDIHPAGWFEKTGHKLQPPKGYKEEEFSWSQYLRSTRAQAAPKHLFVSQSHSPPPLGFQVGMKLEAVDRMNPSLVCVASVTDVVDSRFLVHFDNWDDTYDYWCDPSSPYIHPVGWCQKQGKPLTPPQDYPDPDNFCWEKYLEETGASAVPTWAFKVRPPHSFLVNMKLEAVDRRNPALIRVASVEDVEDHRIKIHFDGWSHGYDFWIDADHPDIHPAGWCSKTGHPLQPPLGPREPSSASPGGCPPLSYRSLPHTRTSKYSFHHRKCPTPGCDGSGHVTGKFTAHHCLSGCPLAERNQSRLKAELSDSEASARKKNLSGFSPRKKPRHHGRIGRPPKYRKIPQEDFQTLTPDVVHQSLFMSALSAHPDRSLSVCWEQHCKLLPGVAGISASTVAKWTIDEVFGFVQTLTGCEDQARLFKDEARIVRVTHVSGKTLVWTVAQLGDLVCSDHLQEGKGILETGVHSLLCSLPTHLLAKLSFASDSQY
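Displacement of a biotinylated histone H3(1-15) peptide monomethylated at Lys9 (75 nM) from L3MBTL1 (50 nM) was measured by AlphaScreen after a 30 min room-temperature compound incubation; cefsulodin titration served as intraplate control.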
POLH inh – DNA polymerase eta (human) inhibition. Q9Y253. recombinant Pol eta, fluorescent DNA replication assay. Potency, µM (highest dose often 114 µM), most hits filed as inhibitors. hit rate 1.2% among 390,000
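Pol eta (10 nM) was preincubated with compounds for 15 min at room temperature, after which fluorescent replication substrate (50 nM final) was added to start the reaction. Fluorescence was read kinetically at 0 and 10 min.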
WRN helicase inh-2 – confirmation of human WRN helicase inhibitors; Potency, µM (titrated, usually from 57.1 µM), actives largely listed as inhibitors; WRN helicase DNA unwinding, fluorescence kinetic; hit rate 63% among 610; shares compounds with WRN helicase inh-1; further: nearly all actives have a fitted effect of over 65% in size
TO displacement – counter-screen for WRN helicase inhibitors: DNA binding | shares compounds with WRN helicase inh-1 | hit rate 10% among 610 | thiazole orange DNA binding displacement, fluorescence | Potency, µM (titrated, usually from 57.1 µM), usual class: inhibitors;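 further: drop in dye fluorescence marks compound binding to DNA; nearly all actives have a fitted effect of over 60% in size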
BLM counter – BLM helicase inhibition, WRN selectivity check. shares compounds with WRN helicase inh-1. Recombinant BLM helicase DNA unwinding, red fluorescence. Potency, µM (doses to about 57.1 µM), actives largely listed as inhibitors. hit rate 60% among 610; further: nearly all actives have a fitted effect of over 60% in size
A number is an active result; n = inactive; u = inconclusive; x = no result given; ! = not confirmed by another sample; [ ] = dose if it differs, or a comment. Most compounds without a hit are left out; they make up all but 2.5% or so of the library. The call rests on the fitted dose curve; in most records, active means well fitted curve in the direction sought with a large enough effect; inconclusive means small, poorly fitted or top-dose-only effect, or another doubt; inactive means no such curve, though single readings can be large; an effect the other way counts as inactive or inconclusive.

SMILES	WRN helicase inh-1	POLB inh	Pol kappa inh	Pol iota inh	L3MBTL1 block	POLH inh	WRN helicase inh-2	TO displacement	BLM counter
CN(C)CCC(=O)C(Cc1ccccc1)c1ccccc1 (stereo not given)	7.94µM	x	n	u	x	n	n	n	n
O=S(=O)(Nc1cc(Sc2ncn[nH]2)c(O)c2ccccc12)c1ccccc1	35.5µM	u	n	1.12µM	x	22.4µM	u	n	u
CCOc1ccccc1N(CC(=O)NC1CCCC1)S(=O)(=O)c1ccc(C)cc1	n	n	n	n	x	n	x	x	x
C[n+]1c2n(c3ccccc31)N=C(c1ccc(-c3ccccc3)cc1)CS2	n	n	n	n	n	n	x	x	x
O=C(NCCCN1CCOCC1)c1sc2cc([N+](=O)[O-])ccc2c1Cl	28.2µM	n	n	n	n	n	n	n	u
N=C1S/C(=C\c2ccco2)C(=O)N1c1ccc2c(c1)OCO2	u	20µM	u	n	u	35.5µM	u	n	19.2µM
COc1ccc(-n2c(O)c(/C=N/Nc3nc(C)cc(C)n3)c3ccccc3c2=O)cc1OC	n	u	u	n	n	n	x	x	x
CCOc1cc(/C=C2/SC(=S)N(CC3CCCO3)C2=O)ccc1O (stereo not given)	35.5µM	u	n	28.2µM	n	n	u	n	21.5µM
N#C/C(=C\C=C\c1ccccc1[N+](=O)[O-])C(=O)NC1CCCCC1	n	n	n	n	n	n	x	x	x
O=c1c2ccccc2nc2sc(Nc3cccc(N4CCNCC4)c3)nn12	x	x	x	x	x	x	21.5µM	n	u
Cc1ccc(O)c(C(=O)c2cc(C#N)c(=O)n(-c3c(C)n(C)n(-c4ccccc4)c3=O)c2)c1	n	n	n	n	n	n	x	x	x
COc1ccccc1C=NN=Cc1ccccc1OC	n	x	u	n	x	n	x	x	x
CC1=C(C)C(OCCCl)N(c2cc(O)c(Cl)cc2F)C1=O (stereo not given)	n	n	n	n	n	n	x	x	x
N#C/C(=C\c1ccccc1C(=O)O)c1nc2ccccc2[nH]1	n	n	n	n	x	n	x	x	x
COc1cc(/C=C2\SC(=Nc3cccnc3)NC2=O)cc(OC)c1OC	12.6µM	n	n	n	n	u	n	n	n
COc1cc(/C=C2\SC(=S)N(NC(=O)c3cccc(O)c3)C2=O)ccc1O	31.6µM	15.8µM	n	39.8µM	x	u	21.5µM	3.83µM	21.5µM
COc1ccc(-n2c(O)c(/C=N/NS(=O)(=O)c3ccc(C)cc3)c3ccccc3c2=O)cc1OC	39.8µM	u	n	39.8µM	n	n	n	n	u
COc1ccccc1N1CCN(C(=O)c2cccc(N3C(=O)NC4CC3(C)Oc3ccccc34)c2)CC1 (stereo not given)	n	n	n	n	n	n	x	x	x
CNc1ccccc1C(C)(C)c1cc(-c2cccc(Br)c2)no1	79.4µM	n	n	u	x	u	u	n	u
Cc1nnc(N2C(=O)c3oc4ccccc4c(=O)c3C2c2ccc(Cl)cc2)s1 (stereo not given)	x	n	n	n	x	n	x	x	x
COc1ccc(CCNC(=O)c2ccc([N+](=O)[O-])cc2)cc1	n	n	n	n	n	n	x	x	x
O=C1OC(c2ccc3ccccc3c2O)(c2ccc3ccccc3c2O)c2ccccc21	u	x	u	u	x	25.1µM	u	24.1µM	n
COc1ccc(-c2cc(C(=O)NCc3ccc(C)cc3)c3cc(C(C)C)ccc3n2)cc1	x	n	n	n	x	n	x	x	x
COCc1nnc(NS(=O)(=O)c2ccc(Br)cc2)s1	n	n	n	n	n[11.4 µM]	n	x	x	x
Cc1ccc2c(c1)c(/C=C/c1cc[n+](C)cc1)c(C)n2C	39.8µM	u	n	u	x	n	21.5µM	n	n
SMILES	WRN helicase inh-1	POLB inh	Pol kappa inh	Pol iota inh	L3MBTL1 block	POLH inh	WRN helicase inh-2	TO displacement	BLM counter
CN(C)CCNc1ccc(CO)c2sc3ccc(O)cc3c(=O)c12	u	x	u	79.4µM	x	u	24.1µM	21.5µM	u
C=CCNC(=O)c1ccccc1NS(=O)(=O)c1ccc(OC)c(C(=O)N2CCOCC2)c1	n	n	n	n	x	n	x	x	x
CN(C)c1ccc(/C=C/c2ccc3ccccc3[n+]2C)cc1	39.8µM	17.8µM	50.1µM	39.8µM!	n	u	24.1µM	27.1µM	27.1µM
CCC[n+]1c2ccccc2cc2ccccc21	u	n	n	u	x	n	3.04µM	1.71µM	7.64µM
CC(=O)c1ccc(S(=O)(=O)Nc2ccc(-c3cn4c(C)csc4n3)cc2)cc1	x	n	n	u	x	n	x	x	x
O=c1c2c(O)cc(O)cc2oc2ccc(O)c(O[C@@H]3O[C@H](CO)[C@@H](O)[C@H](O)[C@H]3O[C@H]3O[C@H](CO)[C@@H](O)[C@H](O)[C@H]3O)c12	n	x	n	n	n	n	x	x	x
COc1cc(/C=C2\SC(=S)N(NC(=O)c3ccc(O)c(OC)c3)C2=O)ccc1O	39.8µM	u	n	22.4µM	x	u	19.2µM	n	19.2µM
CC(C)CN(Cc1cc(=O)oc2cc3c(cc12)CCCC3)CC(C)C	n	n	n	n	n	u	x	x	x
O=C1C=C(c2ccccc2)C(=O)N1Nc1ccccc1	u	n	n	n	x	n	n	n	n
CN(CCCS(=O)(=O)[O-])c1ccc(/C=C/c2ccc3ccccc3[n+]2C)cc1	n	n	n	u	x	n	x	x	x
COc1ccc(C2=CC(=O)N(Nc3ccccc3)C2=O)cc1	n	n	n	n	n	n	x	x	x
Cc1cc(-n2cccn2)ccc1CN1CCN(C2CCCC2)C(CCO)C1 (stereo not given)	n	n	n	n	n	n	x	x	x
Cc1cc(C(=O)NC(Cc2c[nH]c3ccccc23)C(=O)O)c(C)o1 (stereo not given)	n	n	n	n	n[2.29 µM]	n	x	x	x
O=C1CCC(C(=O)N2CCN(c3ccccc3)CC2)CN1Cc1ccc(Cl)cc1 (stereo not given)	n	x	x	x	x	n	x	x	x
COc1ccc(C(=O)Nc2nc(-c3ccc([N+](=O)[O-])cc3)c(-c3ccc(OC)cc3)s2)cc1	u	n	u	n	u	u	n	n	n
O=C(c1cccc(S(=O)(=O)N2CCc3ccccc32)c1)N1CCCC(C(F)(F)F)C1 (stereo not given)	n	x	n	n	n	n	x	x	x
O=C1/C(=C/c2cccc(O)c2)SC(=S)N1CC1CCCO1 (stereo not given)	n	n	n	n	n	n	x	x	x
COC(=O)C(Cc1c[nH]c2ccccc12)NC(=O)c1cc(-c2ccc(OC)c(OC)c2)oc1C (stereo not given)	89.1µM	n	n	u	n	u	n	n	n
O=[N+]([O-])c1ccccc1/C=C/C=N/n1c(-c2ccco2)n[nH]c1=S	n	n	n	n	n[2.29 µM]	n	x	x	x
